Experimental data published in PubChem BioAssay AID1851 (National Center for Advancing Translational Sciences (NCATS), 2009).
Among all 16,000 compounds or so, about 2,600 (16%) were called active. Inconclusive results (about 20%) are left out. Calls come from the whole dose curve; as a rule, active = well fitted curve in the direction sought with a large enough effect; inconclusive = small, poorly fitted or top-dose-only effect, or effect the other way; inactive = no such curve, though single readings can be large or run the other way. Not all results are given here.

target: Cytochrome P450 2D6 (Homo sapiens) (UniProt P10635); assay: Cytochrome panel assay with activity outcomes; conditions: recombinant CYP, pro-luciferin dealkylation, luminescence, p450-cyp2d6; series mostly up to 57.1 µM
% is set by controls: 0 for no effect and ±100 for the full control effect.

Chain of Cytochrome P450 2D6 (Homo sapiens) (P10635 whole entry, looked up): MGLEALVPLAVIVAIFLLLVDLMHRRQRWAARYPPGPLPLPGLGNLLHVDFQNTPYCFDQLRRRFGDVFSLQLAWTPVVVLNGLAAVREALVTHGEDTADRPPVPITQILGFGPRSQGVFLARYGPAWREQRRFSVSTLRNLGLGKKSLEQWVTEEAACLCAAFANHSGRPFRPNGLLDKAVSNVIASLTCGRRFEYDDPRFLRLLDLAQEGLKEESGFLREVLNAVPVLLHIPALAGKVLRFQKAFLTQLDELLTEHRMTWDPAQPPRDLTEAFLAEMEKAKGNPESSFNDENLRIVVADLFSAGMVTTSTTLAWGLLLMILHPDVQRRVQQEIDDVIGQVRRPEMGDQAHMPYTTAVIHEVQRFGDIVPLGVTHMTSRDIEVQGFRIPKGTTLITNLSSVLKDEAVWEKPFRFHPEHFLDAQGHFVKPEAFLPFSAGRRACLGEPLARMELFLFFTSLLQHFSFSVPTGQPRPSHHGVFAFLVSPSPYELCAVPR

Structure (SMILES)	activity, negative = inhibition	AC50
CCOC(=O)CSc1n[nH]c(-c2cccnc2)n1		inactive
O=C1C(=O)c2ccccc2C(O)=C1C(CCc1ccccc1)C1=C(O)c2ccccc2C(=O)C1=O	-9.56% [at 11.4 µM] (inactive)	
NC(=NCCCCCCN=C(N)/N=C(\N)Nc1ccc(Cl)cc1)/N=C(\N)Nc1ccc(Cl)cc1		7.94 µM (active)
CN(NC(=O)NN)c1ncc(C(F)(F)F)cc1Cl		inactive
O/N=C/c1cc(Cl)ccc1OCc1cccc2ccccc12		15.8 µM (active)
O=c1c(-c2ccc(Cl)cc2)nc2cnc(N3CCOCC3)nc2n1C1CC1		inactive
Cc1cc(C)cc(Oc2nn[nH]n2)c1		inactive
C=CCSc1nc(Oc2ccccc2)c2sccc2n1		inactive
CCCCOC(=O)Nc1ccc(C)c(Cl)c1		inactive
O=c1oc(-c2cccs2)nc2ccc(Br)cc12		inactive
COc1ccc(Oc2ncc3ncc(=O)n(C)c3n2)cc1		inactive
Cn1cccc1C(=O)N1CCC2(CC1)CN(C(=O)Nc1ccccc1)C2		inactive
CC(=O)Nc1c(C)nn(-c2ccc(C)c(C)c2)c1C		inactive
CC(=O)Nc1ccc(NC(=O)C/C(C)=N/NC(=O)C(=O)N2CCCC2)cc1		inactive
O=C(CSCc1ccccc1Cl)NNC(=O)c1ccccc1		inactive
CC(=O)NCCNc1ccnc(-c2ccccc2C(F)(F)F)n1		inactive
CC(=O)Nc1nc2ccccc2n1Cc1ccccc1		inactive
C/C(=N\NC(=O)c1cccc(F)c1)c1ccc(Br)s1		inactive
Cc1ccc(CN2C(=O)CCC2C(=O)NCc2cccnc2)cc1 (centres undefined)		inactive
CC(=O)c1cnc2cc(C)nn2c1C		inactive
CC(C)CC(=O)Nc1sc2c(c1C#N)CC(C)(C)NC2(C)C		7.94 µM (active)
CC(C)(C)C(=O)OCc1cn(-c2ccc(Cl)cc2)nn1		inactive
COC(=O)C(NC(=O)c1ccccc1)=C1C=C(C)OC(C)=C1		inactive
O=C(N1CCOCC1)N1CCN(c2ccccc2)CC1		inactive

Structure (SMILES)	activity, negative = inhibition	AC50
O=c1nc(N2CCCCCC2)nc(N2CCCCCC2)[nH]1		inactive
CCOc1ccc(C(C)=O)cc1N1C(=O)C2C3C=CC(O3)C2C1=O (centres undefined)		inactive
CCOc1cc(CN2CCN(c3ccc(C(C)=O)cc3)CC2)ccc1OC		inactive
NC(=O)c1csc(-c2ccc(CO)o2)n1	0.271% [at 11.4 µM] (inactive)	
COc1ccccc1CNc1cc(-c2cccnc2)ncn1		5.01 µM (active)
CCCC[C@H]1C[C@@H]1[C@@H]1N(P(=O)(c2ccccc2)c2ccccc2)[C@](CO)(c2ccccc2)CC12CC2		2.51 µM (active)
O=C(c1ccncc1)N1CCC2(CCCN(Cc3ccncc3)C2)CC1		6.31 µM (active)
CCC(=O)Nc1ccc(C(=O)NNC(=O)c2cccs2)cc1		inactive
Cc1cc(N2C(=O)C(O)=C(C(=O)c3ccco3)C2c2ccc(O)cc2)no1 (centres undefined)		inactive
Cc1cccc(CNc2ncncc2-c2ccccc2Cl)c1		2 µM (active)
COCCn1c(=O)c(-c2cccc(C#N)c2)nc2cnc(OCc3ccccc3)nc21		inactive
COC(=O)C(NS(=O)(=O)c1ccc(NC(C)=O)cc1)C(C)C (centres undefined)		inactive
CCOc1ccc(N/N=C(/C#N)C(N)=O)cc1		inactive
O=C(c1ccncc1)N1CCC2(CC1)CN(C(c1ccccc1)c1ccccc1)C2		0.0251 µM (active)
COc1ccc(-c2cnnn2-c2ccc(NC(=O)c3ccco3)cc2)cc1OC		10 µM (active)
C/C(=N/NC(=O)c1ccc(C)s1)c1cccc(NC(=O)COc2ccc(Cl)cc2C)c1		inactive
Cc1ccccc1OC1C(=O)N(Cc2ccc3c(c2)OCO3)C1c1sccc1C (centres undefined)		8.91 µM (active)
Cc1ccc2nc(SCC(=O)Nc3nnc(SCC(N)=O)s3)[nH]c2c1		inactive
COc1ccc(OC)c2[nH]c(=O)c(CCNS(=O)(=O)c3ccccc3)cc12		inactive
CC(C)c1ccc(N(C(=O)C(F)(F)F)C(C(=O)NC2CCCCC2)c2ccncc2)cc1 (centres undefined)		inactive
Cc1ccc(C(=O)NC(=S)Nc2cc(-c3nc4ccccc4s3)ccc2C)cc1		inactive
CNc1nc(-c2ccccc2OC)nc2ccccc12		20 µM (active)
Cc1cccc(C)c1OC1(c2ccccc2)OC(=O)c2ccccc21 (centres undefined)		inactive
O=C(NCCN1CCN(C(=O)c2cc3ccccc3oc2=O)CC1)c1cc2ccccc2oc1=O		inactive

Structure (SMILES)	activity, negative = inhibition	AC50
O=C(OCn1nnc2ccccc2c1=O)c1cccnc1		inactive
CC(C)(C)NC[C@@H](O)COc1ccccc1C1CCCC1		2.51 µM (active)
O=c1c(C=Nc2ccc(Oc3ccccc3)cc2)c[nH]n1-c1cccc(Cl)n1		inactive
Cc1cccc(-n2cnc(C(=O)NC3CCCCCC3)c2)n1		inactive
C=CCCC(=O)Nc1nc(C)c(-c2csc(Nc3ccc(Cl)cc3)n2)s1		17.8 µM (active)
C[C@@H]1CC[C@H]2C(=O)N3[C@@H](CC[C@@H](C)[C@@H]3c3ccc(Br)cc3)C(=O)N2[C@@H]1c1ccc(Br)cc1	-14.2% [at 11.4 µM] (inactive)	
CC(C)=C[C@H]1[C@@H](C(=O)Oc2ccccc2C(C)C)C1(C)C	0.868% [at 11.4 µM] (inactive)	
C(/C=C/c1ccco1)=N/N1CCN(c2ccccc2)CC1		inactive
Cc1ccc(NC(=O)NNS(=O)(=O)c2ccc(Br)cc2)cc1		inactive
COc1ccc(NC(=O)COC(=O)c2c3c(nc4ccccc24)CCCC3)cc1		inactive
CCOC(=O)c1c(CC(C)C)csc1NC=O		inactive
Cn1c(CCC(=O)Nc2ccc(N3CCOCC3)cc2)nc(=O)c2ccccc21		inactive
O=C(ON=C1CCN(S(=O)(=O)c2ccccc2)CC1)c1ccccc1		inactive
O=c1c(-c2cccs2)nc2cnc(Nc3ccccc3)nc2n1C[C@H]1CCCO1		inactive
O=C(Nc1ccc2oc(-c3ccccc3F)nc2c1)c1ccc2c(c1)OCCO2		inactive
Nc1nccc(Nc2ccc(S(N)(=O)=O)cc2)n1	-5.16% [at 11.4 µM] (inactive)	
CCc1cccc(CC)c1NC(=O)CN(CC(=O)O)CC(=O)O		inactive
CCCCOC(=S)NC(=O)c1sc2ccccc2c1Cl		inactive
CC(=O)NC1C(OCCOc2ccc(Cl)cc2Cl)OC(COC(C)=O)C(OC(C)=O)C1OC(C)=O (centres undefined)		inactive
Clc1ccccc1C(Nc1ncccn1)Nc1ncccn1	1.87% [at 11.4 µM] (inactive)	
COc1cc2c(cc1OC)C(C(=O)N1CCN(c3ccccn3)CC1)C(c1cccs1)N(C)C2=O (centres undefined)		inactive
COC(=O)C/C=C\[C@@H](C)[C@@H](/C=N\O[C@@H](C)c1cn([C@H]2COC[C@H]2O)nn1)OC	15.1% [at 11.4 µM] (inactive)	
CCOC(=O)c1ccccc1NC(=O)/C(C)=C/C(=O)O		inactive
COc1ccc([N+](=O)[O-])cc1NC(=S)NC(NC(=O)Cc1ccc(OC)c(OC)c1)C(Cl)(Cl)Cl (centres undefined)		0.355 µM (active)

Structure (SMILES)	activity, negative = inhibition	AC50
CCOC(=O)c1c(NC(=S)Nc2ccccc2)sc2c1CCN(CCc1ccccc1)C2		0.0708 µM (active)
O=C(Cc1ncc(C(F)(F)F)cc1Cl)Nc1cccc(Br)c1		0.398 µM (active)
O=C(Nc1c(C(=O)N2CCOCC2)cnn1-c1ccccc1)c1ccco1		inactive
C/C(=N\NC(N)=O)c1ccc(Cl)cc1		inactive
CCC(CC)C(=O)Nc1c2cnn(-c3ccccc3)c2nc(=O)n1-c1ccccc1		inactive
CN1CCN(c2ncc3nc(-c4cc(F)cc(F)c4)c(=O)n(C)c3n2)CC1		inactive
Cc1cc(C)c(S(=O)(=O)N2CCN(c3ccc([N+](=O)[O-])c(NCc4ccco4)c3)CC2)c(C)c1		inactive
COc1ccccc1CNC(=O)C/C(C)=N/NC(=O)Cc1ccccc1		inactive
COc1ccccc1NC(=S)NCCc1ccccc1		7.08 µM (active)
CN1CCN(c2ncc3nc(-c4cc(F)cc(F)c4)c(=O)n(Cc4cccs4)c3n2)CC1		inactive
C[C@@H]1[C@H]2CC[C@@H]3[C@@H]4CC=C5C[C@@H](N(C)C)CC[C@]5(C)[C@@H]4CC[C@@]32CN1C	-2.4% [at 25.6 µM] (inactive)	
COc1cc2c(cc1NC(=O)c1cc(-c3cccnc3)nc3ccc(C)cc13)oc1ccccc12		inactive
COc1ccc(COc2ccsc2C(=O)Nc2ccc(Cl)c(Cl)c2)cc1		inactive
CCCc1nnc(SCC(=O)N2CCCCC2C)n1CC1CCCO1 (centres undefined)		inactive
C/C(Cl)=C\Cn1c(N2CCCC2)nc2c1c(=O)[nH]c(=O)n2C		inactive
Cc1nn(C)c(Cl)c1NC(=O)OCc1ccc(F)cc1		inactive
O=C(CSc1nnc(-c2ccccn2)n1Cc1ccco1)Nc1ccc2c(c1)OCO2		inactive
CCCOC(=O)c1ccc(NC(=O)c2cn(CC)c3nc(C)ccc3c2=O)cc1		inactive
COc1ccc(NC(=O)N2CCCC3(CCN(C(=O)c4cccn4C)CC3)C2)cc1		inactive
CCCNC(=O)OC[C@@H]1O[C@H](CCO/N=C2\c3cc(OC)ccc3O[C@H](c3cccc(OC)c3)[C@H]2O)C=C[C@@H]1Oc1ccc(OC)cc1	-1.45% [at 11.4 µM] (inactive)	
N#Cc1cccc(-c2nc3cnc(Oc4cccc(Cl)c4)nc3n(C3CC3)c2=O)c1		inactive
COc1ccc(-n2c(=O)c(-c3cccs3)nc3cnc(Nc4cccc(OC)c4)nc32)cc1		inactive
